# Records with an inconclusive call do not appear. Values without a mark were called inactive. Activity calls are given as the source filed them. Calls follow the shape of the dose curve; as a rule, active = well fitted cell-killing curve with a large enough effect; inconclusive = small, poorly fitted or top-dose-only effect, or effect the other way; inactive = no such curve, though single readings can be large or run the other way.
# Test: Quantitative High-Throughput drug screen in 47 multiple myeloma cell lines against the NCATS MIPE library collection: INA6_PLB cell viability assay (AID 1918965; also: nearly all actives have a fitted effect of over 55% in size)
# Conditions: INA6 myeloma viability, CellTiter-Glo ATP luminescence, 48 h; series mostly up to 45.8 µM; viability (% of control): at the top concentration
# From the text: PI: Beverly A. Mock Ph.D.
# Laboratory of Cancer Biology and Genetics,
# Center for Cancer Research, National Cancer Institute,
# National Institute of Health, Bethesda, Maryland
# Drug resistance and disease progression are common in multiple myeloma (MM) patients, underscoring the need for new therapeutic combinations. […] We hypothesized that effective combinations would reduce MYC expression and enhance p16 activity. […] These preclinical data identify potentially useful drug combinations for evaluation in drug-resistant MM and reveal potential mechanisms of combined drug sensitivity.
# Described herein is the primary MIPE qHTS used to cherrypick compounds. Validated compounds were then further tested for potential synergistic activiy.
# [1] Peat TJ, Gaikwad SM, Dubois W, Gyabaah-Kessie N, Zhang S, Gorjifard S, Phyo Z, Andres M, Hughitt VK, Simpson RM, Miller MA, Girvin AT, Taylor A, Williams D, D'Antonio N, Zhang Y, Rajagopalan A, Flietner E, Wilson K, Zhang X, Shinn P, Klumpp-Thomas C, McKnight C, Itkin Z, Chen L, Kazandijian D, Zhang J, Michalowski AM, Simmons JK, Keats J, Thomas CJ, Mock BA. Drug combinations identified by high-throughput screening promote cell cycle transition and upregulate Smad pathways in myeloma. Cancer Lett. 2023 Aug 1;568:216284. doi: 10.1016/j.canlet.2023.216284. Epub 2023 Jun 24. PMID: 37356470; PMCID: PMC10408729.
# SEQUENCE No. (e.g., 1, 2, 3, etc.); […] (e.g., Cells, Incubation, Reagent, etc.); VALUE and DESCRIPTION.
# 1; Cells; 5 uL; white, solid bottom 1536-well Greiner assay plate.
# 2; Compounds; 23 nL; Kalypsis pin tool (Wako USA) equipped with a 1536-well pin head to transfer to the assay plates.
# 3; Incubation; 48 hours; 37C incubation.
# 4; Reagent;5uL; CellTiter Glo (Promega).
# 5; Detector; 425V; Luminescence; Viewlux PerkinElmer.
# NOTES (numbers refer to Sequence numbers above)
# 1. The cell-based screening methods employed in this study were like those previously published. Briefly, the corresponding myeloma cell lines were screened in 1,536-well plates with 500 cells, 5-uL per well for inhibition of cell viability (assessed by measuring ATP levels with CellTiterGlo).
# 2. NCATS MIPE 4.0 library of approved and investigational drugs were added using the Kalypsis pin tool. Wells treated with DMSO only for 100% viability and media only wells for 0% viability were used as controls.
# 3. The assay plates were covered and incubated for 48 hours in a 37C, 5% CO2 incubator with controlled humidity.
# 4. After 48 hours, CellTilter-GloTM luminescent substrate mix (Promega) reagent was added to the assay plate and plates we incubated for 5 min at room temperature.
# 5. Signal was measured as median relative luminescence units on a ViewLux (PerkinElmer) multiplate reader.
# [1] Heske CM, Davis MI, Baumgart JT, Wilson K, Gormally MV, Chen L, Zhang X, Ceribelli M, Duveau DY, Guha R, Ferrer M, Arnaldez FI, Ji J, Tran HL, Zhang Y, Mendoza A, Helman LJ, Thomas CJ. Matrix Screen Identifies Synergistic Combination of PARP Inhibitors and Nicotinamide Phosphoribosyltransferase (NAMPT) Inhibitors in Ewing Sarcoma. Clin Cancer Res. 2017 Dec 1;23(23):7301-7311. doi: 10.1158/1078-0432.CCR-17-1121. Epub 2017 Sep 12. PMID: 28899971; PMCID: PMC6636827.
# Potency is read from the fitted curve at half-maximal effect.
Structure (SMILES),Potency,viability (% of control)
CO[C@@H]1C(N(C)C(=O)c2ccccc2)C[C@H]2O[C@]1(C)n1c3ccccc3c3c4c(c5c6ccccc6n2c5c31)C(=O)NC4=O (stereo not given in full),1.48 µM (active),
CC(C)=CCCC(C)=CCCC(C)=CCCC(C)=CCCC(C)=CCCC(C)=CCCC(C)=CCCC(C)=CCCC(C)=CCO,,188%
COc1cc2nc(-c3cc(F)ccc3O)nc(N[C@@H]3CNC[C@@H]3C(C)(C)O)c2cc1OC,0.001 µM (active),
Fc1ccc(CNc2ncnc3ccc(F)cc23)cc1,8.33 µM (active),
CN[C@H]1[C@@H](O[C@@H]2[C@H](O[C@@H]3[C@@H](O)[C@@H](O)[C@@H](N=C(N)N)[C@@H](O)[C@@H]3N=C(N)N)O[C@H](C)[C@@]2(O)C=O)O[C@@H](CO)[C@@H](O)[C@H]1O,,144% [at 15.3 µM]
O=C1NC(=O)C(c2cnc3ccccn23)=C1c1cn2c3c(cccc13)CN(C(=O)N1CCOCC1)CC2,0.001 µM (active),
Cc1ccccc1C(=O)c1ccc(Nc2ccc(Br)cc2N)cc1Cl,18.7 µM (active),
CCCC1OC2C[C@@H]3[C@H]4CCC5=CC(=O)C=C[C@]5(C)[C@H]4C(O)C[C@]3(C)[C@]2(C(=O)CO)O1 (stereo not given in full),,133%
NC(=O)c1ccc(N(C(N)=O)c2c(F)cccc2F)nc1-c1ccc(F)cc1F,18.7 µM (active),
Cc1c(-c2cccc3c(CCCOc4cccc5ccccc45)c(C(=O)O)n(Cc4cccnc4)c23)c(COc2ccc(N3CCN([S+](=O)([O-])N(C)C)CC3)cc2)nn1C,16.6 µM (active),
CC1=C(C(=O)Nc2cc3cn[nH]c3cc2F)C(c2ccc(C(F)(F)F)cc2)CC(=O)N1 (stereo not given),18.7 µM (active),
Cc1cccc(-c2[nH]c(C(C)(C)C)nc2-c2ccc3c(c2)OCO3)n1,2.64 µM (active),
CN(C)c1ccc(-c2nc3ncc(Cl)c(N4CCN(CC(=O)Nc5nccs5)CC4)c3[nH]2)cc1,2.64 µM (active),
CCCCC(C=O)NC(=O)C(CC(C)C)NC(=O)OCc1ccccc1 (stereo not given),16.6 µM (active),
CC1(C)C(N(O)C(=O)Nc2ccc(Cl)cc2)N(c2ccc(Cl)cc2)C(=O)N1CC(=O)NN=CC=Cc1ccc([N+](=O)[O-])o1 (stereo not given),7.43 µM (active),
c1ccc(-c2oc3ncnc(NC[C@@H]4CCCO4)c3c2-c2ccccc2)cc1,16.6 µM (active),
CCCCC(F)(F)[C@@]1(O)CC[C@H]2[C@H](CC(=O)[C@@H]2CCCCCCC(=O)O)O1,,156%
CC1(C)OC2CC3C4CC(F)C5=CC(=O)C=CC5(C)C4C(O)CC3(C)[C@]2(C(=O)CO)O1 (stereo not given in full),,100%
CCN(CCO)CCCOc1ccc2c(Nc3cc(CC(=O)Nc4cccc(F)c4)[nH]n3)ncnc2c1,0.0743 µM (active),
CCN(CC)CCCCNc1nc2cc(Cl)c(Cl)cc2nc1-c1ccc(-c2cccs2)s1,4.69 µM (active),

Structure (SMILES),Potency,viability (% of control)
CCC(=O)N1CCN(c2ccc(-n3c(=O)ccc4cnc5ccc(-c6cnc7ccccc7c6)cc5c43)cc2C(F)(F)F)CC1,0.0148 µM (active),
O=C(c1ccc(F)c(F)c1Nc1ccc(I)cc1F)N1CC(O)([C@H]2CCCCN2)C1,10.5 µM (active),
CCC(=C(c1ccc(O)cc1)c1ccc(OCCNC)cc1)c1ccccc1,2.64 µM (active),
Oc1cc(O)cc(C=Cc2ccc(O)c(O)c2)c1,2.96 µM (active),
CN[C@@H]1[C@@H](O)[C@@H](O[C@@H]2[C@@H](O)[C@H](O[C@H]3O[C@H](CN)[C@@H](O)[C@H](O)[C@@H]3O)[C@@H](N)C[C@@H]2NC(=O)[C@@H](O)CN)OC[C@]1(C)O,,128%
OC1CCC(Nc2ncc3nc(Nc4c(F)cc(F)cc4F)n([C@@H]4CCOC4)c3n2)CC1 (stereo not given in full),14.8 µM (active),
OC[C@H]1O[C@@H](O[C@H]2[C@@H](O)[C@@](O)(CO)O[C@@H]2CO)[C@H](O)[C@@H](O)[C@@H]1O,,105%
O=C(Nc1ncc(SCCN2CCCC2)s1)[C@]1(c2ccc(S(=O)(=O)C3CC3)cc2)C[C@@H]1C1CCCCC1,16.6 µM (active),
CN(C)CCCNC(=O)c1ccc(-c2cc(O)c3ncccc3c2)cc1,20.9 µM (active),
O=C(O)C1=NC(C(=O)O)CC(C=CN2c3cc(O)c(OC4OC(CO)C(O)C(O)C4O)cc3CC2C(=O)O)=C1 (stereo not given),,180%
O=C(O)CCNc1cc(N2CCc3ccccc3CC2)nc(-c2ccccn2)n1,16.6 µM (active),
CC(=O)OCC(=O)[C@@]1(O)CC[C@H]2[C@@H]3CCC4=CC(=O)C=C[C@]4(C)[C@@H]3[C@@H](O)C[C@@]21C,7.43 µM (active),
O=c1[nH]nc(OCCCc2ccc(Cl)cc2)c(NCc2cccnc2)c1Br,4.69 µM (active),
Cc1cc(-c2ncc(CC(=O)Nc3ccc(-c4cnccn4)cn3)cc2C)ccn1,10.5 µM (active),
CC1C(=O)OC2C(O)C34C5CC(C(C)(C)C)C36C(OC(=O)C6O)OC4(C(=O)O5)C12O (stereo not given),,162%
CN(C(Cc1ccc(OS(=O)(=O)c2cccc3cnccc23)cc1)C(=O)N1CCN(c2ccccc2)CC1)S(=O)(=O)c1cccc2cnccc12 (stereo not given),3.72 µM (active),
COc1nccc(-c2c(-c3ccc(F)cc3)ncn2C2CCNCC2)n1,10.5 µM (active),
CCN1CCC(n2cc(CNc3cc(Cl)c4ncc(C#N)c(Nc5ccc(F)c(Cl)c5)c4c3)nn2)CC1,20.9 µM (active),
NC(=O)c1ncn([C@@H]2O[C@H](CO)[C@@H](O)[C@@H]2O)n1,,129%
COc1ccc2c(c1)c(C1=C(c3c[nH]c4ccccc34)C(=O)NC1=O)cn2CCCN(C)C,0.526 µM (active),
